An excerpt weighted towards active compounds, which were near 3.5% of everything screened.
DNMT1 inh – human DNMT1 methyltransferase inhibitors, primary screen, biochemical, molecular beacon, fluorescence, HinP1I cleavage, uHTS. DNA (cytosine-5)-methyltransferase 1 (Homo sapiens), P26358. inhibition (reported as % activation of signal), % at 10 µM. 360,000 tested, 0.83% active; in the data active means inhibition above about 50%
UHRF1 binding – UHRF1 methylated DNA binding inhibitors, primary screen, counter-screen for MBD2 inhibitor project, biochemical, TR-FRET, human UHRF1, single concentration. E3 ubiquitin-protein ligase UHRF1 (Homo sapiens), Q96T88. UHRF1 binding to methylated oligo. inhibition, % at 4.4 µM. 370,000 tested, 0.75% active. AID 687016, 2013; in the data active means inhibition above about 21%;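 further: UHRF1 SRA domain binding a hemimethylated CpG hairpin DNA probe; 0% = median of test compound wells and 100% = reference inhibitor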
PG9 binder – binders of HIV-1 gp120 antibody PG9, primary screen, biochemical, TR-FRET | TR-FRET gp120-PG9 antibody binding | 360,000 tested, 0.43% active | HIV-1 gp120 / PG9 antibody interaction | inhibition, % at 6.7 µM; in the data active means inhibition above about 8.5%
MBD2 inh – inhibitors of MBD2 binding to methylated DNA, primary screen, biochemical, TR-FRET, DNA-binding domain, human; 370,000 tested, 0.31% active; AID 686964, 2013; MBD2 binding to methylated oligonucleotide; inhibition, % at 4.4 µM; in the data active means inhibition above about 13%
LEDGF integ inh – blockers of LEDGF/p75-dependent integrase strand transfer – biochemical, TR-FRET, high throughput, primary screen; AID 743269, 2014; HIV-1 integrase (with human LEDGF/p75); 370,000 tested, 0.64% active; TR-FRET IN-LEDGF/p75 DNA integration, Eu/Cy5; inhibition, % at 3.7 µM;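 active means inhibition above the screen-wide mean plus 3 SD, cut at about 13% in these data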;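 further: signal is the Cy5 over europium emission ratio at 671 and 618 nm; 0% = plate median of compound wells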
rCAG binder – binders of r(CAG) RNA repeats, primary screen, biochemical, fluorescence; inhibition, % at 3 µM; r(CAG) RNA repeat, TO-PRO-1 dye displacement fluorescence; 370,000 tested, 1.3% active;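 active means inhibition above the plate cutoff, the mean of all test compounds on that plate plus 3 SD, cut at about 35% in these data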;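 further: 0% = DMSO alone and 100% = 100 µM mitoxantrone as full dye displacement; higher means more dye released from RNA so lower well fluorescence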
PG9 bind confirm – binders of anti-gp120 antibody PG9, confirmation, biochemical, TR-FRET; shares compounds with PG9 binder; TR-FRET PG9 antibody binding; inhibition, % at 6.7 µM; 1,500 tested, 90% active; AID 651571, 2012; in the data active means inhibition above about 9%
PGV04 counter – binders of control antibody PGV04, counter-screen for PG9 antibody binder project, biochemical, TR-FRET, distinct HIV envelope site. shares compounds with PG9 binder. inhibition, % at 6.7 µM. 1,500 tested, 95% active. TR-FRET PGV04 antibody-gp120 binding; in the data active means inhibition above about 9.5%
PG9 bind DR – small-molecule binders of antibody PG9, dose response, biochemical, TR-FRET, HIV-1 gp120 antibody; shares compounds with PG9 binder; TR-FRET PG9 antibody-gp120 binding inhibition; IC50, µM; 95 tested, under 10 active; AID 651848, 2012; in the data active means IC50 below about 10 µM
PGV04 DR counter – binders of control antibody PGV04, dose response, counter-screen for PG9 antibody binder project, biochemical, TR-FRET, distinct HIV envelope site; shares compounds with PG9 binder; TR-FRET binding to control antibody PGV04; IC50, µM; 95 tested, 20% active
PG126 binding DR – binders of control antibody PG126, dose response, counter-screen for PG9 antibody binder project, biochemical, TR-FRET, distinct HIV envelope site; TR-FRET binding to antibody PG126, counterscreen; IC50, µM; AID 651939, 2012; shares compounds with PG9 binder; 95 tested, 20% active
Starred values were filed as active, the others as inactive; i = inactive; · = no result shown. Unless noted, no stated cut-off is given here; in the data, active means IC50 below about 9 µM; inactive means the rest.

SMILES	DNMT1 inh	UHRF1 binding	PG9 binder	MBD2 inh	LEDGF integ inh	rCAG binder	PG9 bind confirm	PGV04 counter	others
Cc1cc(OCC(=O)NCCc2ccc(S(N)(=O)=O)cc2)c2c(C)c(C)c(=O)oc2c1	10.8	-2.2	10.4*	-2.6	-0.8	8.8	14.1*	25.2*
COc1ccc(/C(O)=C2/C(=O)C(=O)N(CCN(C)C)C2c2ccc(F)cc2)cc1Cl (stereo unspecified)	6.0	7.4	9.5*	-0.6	3.3	3.4	20.2*	23.3*
CC(C)(C)c1nc(SCC(=O)NC2CCCC2)c2ccccc2n1	3.0	2.5	9.9*	-0.1	-2.4	-3.7	13.3*	17.0*
CCN(C(=O)c1cc2c(=O)[nH]c3ccc(C)cc3c2s1)c1ccc(F)cc1	14.1	4.3	15.3*	7.0	0.6	3.9	14.0*	23.9*
CC(C)Cc1cc(C(=O)Nc2cc(Cl)ccc2Cl)no1	3.6	1.5	0.1	4.1	-1.5	-2.2	·	·
Cc1ccc(CN2CC(C(=O)Nc3ncc(C)s3)CC2=O)cc1 (stereo unspecified)	5.3	-1.3	0.9	1.1	-0.8	-6.0	·	·
O=C(Nc1nc(=O)c2ccccc2s1)c1ccc(Cl)cc1	43.6	-2.4	25.0*	-7.6	3.1	0.6	49.8*	68.2*
CC(C1=CCCCC1)c1cnn(C)c1 (stereo unspecified)	·	0.8	·	-6.6	8.7	1.0	·	·
COc1ccc(NC(=S)N(Cc2cccc(Br)c2)CC2CCC(C(=O)O)CC2)cc1 (stereo unspecified)	1.0	-1.6	-0.4	0.8	-3.0	21.1	·	·
CCCCC1=CC2=C(c3ccco3)C(=O)C(C)(OC(=O)c3ccc(OC)cc3)C(=O)C2=CN1C(CO)CO (stereo unspecified)	-5.3	14.8	13.3*	4.9	0.3	-6.4	14.0*	16.5*
COc1ccc(C2Nc3ccccc3C(=O)N2Cc2ccc(C)o2)cc1COc1c(C)cccc1C (stereo unspecified)	·	2.0	·	7.0	-4.0	·	·	·
CCc1ccccc1NC(=O)CNC(=O)CCc1nc2sc3c(c2c(=O)[nH]1)CCCC3	40.3	2.1	18.9*	5.8	2.0	10.8	21.0*	38.2*
Cc1ccc(-c2cc(-c3ccccc3)c(C#N)c(N)n2)o1	-18.4	-2.3	1.1	1.6	-1.1	20.8	·	·
Cc1nn(-c2ccccc2)c2sc(C(=O)N3CCN(Cc4ccc(F)cc4)CC3)cc12	·	0.4	·	5.5	-1.3	4.6	·	·
NC(=O)c1ccc(NC(=O)COC(=O)c2c[nH]c3ccccc23)cc1	-0.7	1.3	10.0*	-4.5	2.4	2.6	8.9*	16.2*
Cc1ccc(-c2c3c([nH]c(=S)c2C#N)CCCC3)o1	2.5	7.4	16.1*	-0.7	8.3	26.2	8.7*	7.8	PG9 bind DR=>67;PGV04 DR counter=>67;PG126 binding DR=>67
CCOC(=O)Cn1cc(CN2CCS(=O)(=O)N(Cc3ccc(Cl)cc3)C(C(=O)OC)C2)nn1 (stereo unspecified)	·	10.9	·	5.8	1.5	5.7	·	·
COc1cccc(NC(=O)CN(C)C(=O)c2cc3c(s2)CCC(C)C3)c1 (stereo unspecified)	-4.5	4.5	1.2	4.8	-1.9	3.6	·	·
CCN(CC)c1ccc2cc(-c3nc4ccccc4n3C)c(=O)oc2c1	14.8	-3.9	10.1*	-3.9	-2.0	-21.9	11.4*	17.2*
COC(=O)[C@]12C[C@H](CC(=O)NCc3cccs3)C(=O)N(CCC3=CCCCC3)C1=C[C@H](C(C)C)O[C@@H]2C1CC1	·	6.5	·	-3.7	2.5	2.5	·	·
CN(Cc1ccccc1)C(=O)C1CCN(S(=O)(=O)c2cc([N+](=O)[O-])ccc2Cl)CC1	0.3	-4.0	-0.3	2.2	5.2	0.9	·	·
CCN(CC)C(=O)CSc1nc(N)c(C#N)c(-c2cccs2)c1C#N	2.1	0.7	44.1*	-3.2	2.6	3.7	17.9*	29.7*
COc1cc(/C=C2\SC(=S)N(NC(=O)c3ccc(O)c(OC)c3)C2=O)ccc1O	-2.9	-6.1	-4.1	-0.1	-1.0	23.5	·	·
COc1cccc(-c2nc(NCc3ccco3)c3ccccc3n2)c1O	2.7	2.6	-0.9	-0.2	-0.1	21.7	·	·
COc1cc(C(=O)Oc2ccccc2)ccc1OCc1c(C)noc1C	0.3	0.8	10.5*	-2.5	-1.5	-2.1	16.9*	13.1*	PG9 bind DR=>67;PGV04 DR counter=>67;PG126 binding DR=>67
CCCCC1O[C@@H](C)[C@@H]2CN3CCc4c([nH]c5ccccc45)[C@@H]3C[C@@H]2N1C (stereo partly specified)	·	-7.0	-1.2	-0.8	-2.9	-0.3	·	·
Cc1cc(-c2ccc(Cl)cc2)c(C#N)c(N)n1	14.5	-0.3	55.0*	7.9	3.1	-1.5	64.5*	79.5*
O=C1CCCC2=C1C(c1ccc(Br)cc1)c1c([nH]c(=S)[nH]c1=O)N2 (stereo unspecified)	-2.8	1.1	-2.4	0.2	7.9	24.2	·	·
Cc1c(C(=O)Nc2nccs2)oc2ccc(Br)cc12	24.6	2.2	10.1*	4.7	-1.9	4.0	11.5*	15.2*
CCc1nonc1NC(=O)c1oc2cc(Br)ccc2c1C	0.1	-4.5	18.4*	-2.9	-0.8	4.1	19.8*	38.1*
